Bioassay records: PubChem BioAssay, National Center for Advancing Translational Sciences (NCATS)
The list is not random: actives were taken first. Their share in the collection is about 12%.
HP1b binding inh: HP1-beta chromodomain-methylated histone interaction inhibition; P83916; AlphaScreen HP1-beta / biotin-H3K9me3 peptide binding; Potency, µM (titrated, usually from 114 µM), usual class: inhibitors; actives 0.56% (n = 390,000); also: nearly all actives have a fitted effect of over 70% in size
Target sequence (P83916 whole entry, looked up): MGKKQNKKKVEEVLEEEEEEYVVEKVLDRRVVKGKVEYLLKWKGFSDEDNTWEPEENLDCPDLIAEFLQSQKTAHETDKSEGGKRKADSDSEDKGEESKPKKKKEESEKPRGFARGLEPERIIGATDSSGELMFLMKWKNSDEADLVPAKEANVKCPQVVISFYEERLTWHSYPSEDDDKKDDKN
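AlphaScreen: HP1-beta (50 nM) preformed 30 min with biotin-H3(1-18)K9me3 peptide (50 nM) in PBS pH 7.4, 0.01% Tween-20. Compound added for 30 min at RT, then streptavidin donor/nickel chelate acceptor beads (10 ug/mL) for 30 min.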
Sfp inh: inhibitors of Bacillus subtilis Sfp phosphopantetheinyl transferase | Q9F4F7 | Potency, µM, most hits filed as inhibitors | actives 3.5% (n = 310,000) | Biochemical Sfp PPTase activity, qHTS;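 also: the enzyme is Sfp with the accession as filed and its product quenches rhodamine fluorescence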
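With Hepes-Na pH 7.6 buffer containing 10 mM MgCl2, Sfp (15 nM) modified BHQ-2-YbbR (12.5 uM) using rhodamine-CoA (5 uM). Two reads 30 minutes apart at 525/598 nm yielded each well's rate.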
JMJD2A Tudor: blocks the human JMJD2A Tudor domain; actives 4.4% (n = 390,000); AlphaScreen JMJD2A-Tudor / H3K4me3 peptide binding; O75164; Potency, µM (top dose mostly 114 µM), hits mostly inhibitors; also: nearly all actives have a fitted effect of over 50% in size
L3MBTL1 block: inhibitors of human L3MBTL1 | Q9Y468 | Potency, µM (top dose mostly 57.1 µM), actives largely listed as inhibitors | AlphaScreen L3MBTL1–H3K9me1 peptide binding | actives 0.66% (n = 230,000); also: nearly all actives have a fitted effect of over 60% in size
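AlphaScreen proximity signal between nickel-chelate acceptor and streptavidin donor beads (final 10 ug/mL) reports binding of 50 nM L3MBTL1 to 75 nM biotin-H3 K9me1 peptide; complex incubated with compounds 30 min at room temperature; cefsulodin titration as control.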
G9a inh: inhibitors of human histone lysine methyltransferase G9a; Q96KQ7; G9a H3K9 monomethylation, AlphaScreen, 2 h; Potency, µM (highest dose often 102 µM), hits mostly inhibitors; actives 8.8% (n = 350,000); AID 504332; also: nearly all actives have a fitted effect of over 75% in size
Target sequence (Q96KQ7 913-1193 limits assumed): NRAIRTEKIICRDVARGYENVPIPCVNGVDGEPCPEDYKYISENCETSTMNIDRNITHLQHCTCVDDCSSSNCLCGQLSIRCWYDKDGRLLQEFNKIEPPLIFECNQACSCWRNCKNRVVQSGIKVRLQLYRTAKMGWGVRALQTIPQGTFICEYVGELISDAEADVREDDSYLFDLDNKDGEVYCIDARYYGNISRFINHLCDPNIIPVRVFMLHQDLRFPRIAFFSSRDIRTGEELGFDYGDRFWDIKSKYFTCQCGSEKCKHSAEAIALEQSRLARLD
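Methyltransferase reactions run at room temperature for 2 h (20 nM enzyme, 500 nM biotin-H3K9 peptide, 20 uM SAM) after a 15 min compound preincubation; product detected by AlphaScreen beads and anti-H3K9me1 antibody.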
BAZ2B block: BAZ2B (human) inhibition. AlphaScreen BAZ2B-H3K14Ac peptide displacement. Potency, µM (doses to about 114 µM), hits mostly inhibitors. actives 4.4% (n = 360,000). AID 504333; also: nearly all actives have a fitted effect of over 60% in size
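Compounds, titrated to a top concentration of 110 uM, were incubated 30 min at room temperature with preformed BAZ2B/acetyl-K14 H3 peptide complex (50 nM each). Proximity signal was measured by AlphaScreen after 20 min with beads.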
Numbers stand for hits; . = inactive; ? = inconclusive; / = not tested or not shown; [ ] = another dose, or the depositor's remark. Calls follow the shape of the dose curve; as a rule, active = well fitted curve in the direction sought with a large enough effect; inconclusive = small, poorly fitted or top-dose-only effect, or another doubt; inactive = no such curve, though single readings can be large; an effect the other way counts as inactive or inconclusive.

SMILES	HP1b binding inh	Sfp inh	JMJD2A Tudor	L3MBTL1 block	G9a inh	BAZ2B block
O=[N+]([O-])c1cc2c(c(CSc3nnc(Nc4ccccc4)s3)c1)OCOC2	.	.	.	/	3.55µM	.
Cc1ccnc2nc(C(=O)NC3=NCCS3)nn12	.	.	.	.	.	.
CCOc1ccc(NCc2cccn2-c2nnc(N3CCC(C(=O)NCCc4ccc(OC)c(OC)c4)CC3)s2)cc1	.	/	?	/	?	?
COc1ccc(C2=Nn3c(nnc3-c3ccccc3O)SC2)c(OC)c1	/	.	.	/	/	/
O=C(COC(=O)c1ccco1)Nc1ccc(N2CCOCC2)cc1	.	/	.	.	22µM	.
CCN(CC)CCNC(=O)c1c(C)[nH]c(/C=C2\C(=O)Nc3ccc(F)cc32)c1C	/	.	/	/	?	/
O=C(Nc1nc(-c2ccc(Br)cc2)cs1)c1cccnc1	.	.	.	.	.	.
COc1ccc(N(C(=O)COc2c(C)cccc2C)S(=O)(=O)c2ccc(Cl)cc2)cc1	.	/	.	/	.	.
COc1ccc(-c2csc3ncnc(Nc4ccccc4)c23)cc1	.	/	.	/	.	.
CCCC(=O)Nc1ccccc1NC(=O)c1cc(OC)c(OC)c(OC)c1	.	.	.	/	89µM	.
COc1cc(CN2CCC(C)CC2)ccc1OCc1ccccc1	?	.	25.1µM	.	?	?
Cc1occc1C(=O)N/N=C/c1c(O)ccc2ccccc12	.	.	.	/	.	.
N#Cc1c(SCC(=O)Nc2ccc(Cl)cc2Cl)sc2c(O)cc(=O)[nH]c12	.	.	.	/	?	.
C#CCOCCOCCOCCNc1nc(N2CCN(C(=O)[C@H]([C@@H](C)CC)n3cc([C@@H](N)Cc4ccc(O)cc4)nn3)CC2)nc(N2CCN(C(=O)[C@H](Cc3cc4ccccc4[nH]3)n3cc([C@@H](N)CC(C)C)nn3)CC2)n1	.	/	39.8µM	.	.[2.33 µM]	56.2µM
O=c1cc(/C=C/c2ccccc2)oc2c1ccc1ccccc12	.	79.4µM	.	.	?	.
O=C(O)C1=C(Nc2ccccc2)OCC1=O	.	.	?	/	39.8µM	.
Cc1nc(C2COc3ccccc3O2)sc1C(=O)O (configuration not stated)	.	.	.	.	.	.
CC(=O)C1=C(O)C(=O)N(CCO)C1c1ccccc1 (configuration not stated)	.	.	.	.	?	?
CCC(CC)C(=O)N1c2ccccc2C(C)(c2ccccc2)CC1(C)C (configuration not stated)	.	/	.	/	.	.
O=C(Cn1c(=O)n(Cc2ccco2)c(=O)c2c3c(sc21)CCCC3)Nc1ccccc1	?	?	.[11.4 µM]	.	.	.
Cc1cc(=O)n2c(C(=O)Nc3ccc(F)c(Cl)c3)c(C(=O)Nc3cccc(C)c3C)sc2n1	.	/	.	/	11µM	.
O=C(NNC(=S)NC(=O)c1ccccc1)c1ccc(O)cc1	.	.	.	/	13µM	.
COc1ccc(-c2cn3nc4c(nc3n2)CCCC4)cc1	.	.	.	/	79µM	.
CCOc1cccc2sc(N(CCCN(C)C)C(=O)c3ccc(S(=O)(=O)N4CCCCCC4)cc3)nc12	.	.	?	/	.	.
COc1ccc(C(=O)Oc2c(Sc3ccccc3)c(C)nn2-c2ccccc2)cc1OC	.	/	.	/	?	.
Cc1cc(C(=O)NCc2ccccc2C)c2c(C)nn(-c3cccc(F)c3)c2n1	.	/	.	/	.	.
Cn1c2c(c(=O)n(C)c1=O)C(c1cccc(O)c1)CC(=O)N2 (configuration not stated)	.	/	.	/	.	.
CC(C)OC(=O)c1cc2c(ccn2C)n1CC(=O)N(Cc1ccccc1)c1ccccc1	?	.	17.8µM	.	25.1µM	25.1µM
CN1CCN(c2ccccc2/C=C2/C(=O)Nc3ccccc32)CC1	.	.	.	/	50.1µM	.
